Assay outcomes from PubChem.
Shown are actives, neighbours in structure and some others; about 1.4% of the full set was active somewhere.
Vaccinia Venus: vaccinia inhibition (Venus reporter). Vaccinia virus Venus reporter expression, fluorescence. actives 0.46% (n = 330,000). Potency, µM (doses to about 36.5 µM), inactives show at the top dose activity change, negative = inhibition, actives largely listed as inhibitors. AID 720580; calls by dose curve; tested in A549 cells; note: potency is the fitted concentration of half-maximal effect; % is set by controls: 0 for no effect and ±100 for the full control effect; nearly all actives have a fitted effect of over 30% in size
AMA1-RON2 inh: AMA1-RON2 (P. falciparum) interaction inhibition | Potency, µM (titrated, usually from 58.2 µM), inactives show at the top dose activity change, negative = inhibition, actives largely listed as inhibitors | AlphaScreen AMA1-biotinylated RON2 peptide binding | actives 0.2% (n = 360,000);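 note: potency is the fitted concentration of half-maximal effect; 0% = vehicle wells and -100% = peptide control; nearly all actives have a fitted effect of over 45% in size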
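AMA1 (3D7) with his tag at 25 nM final met compounds first, then biotinylated RON2 peptide at 25 nM; detection used donor plus acceptor beads, 10 µg/mL apiece, read by AlphaScreen after 30 min at room temperature.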
SARS PLpro yeast-1: SARS-CoV PLP inhibition in yeast; S. cerevisiae expressing SARS-CoV PLpro, growth rescue; Potency, µM (top dose mostly 32.9 µM), for inactives: top-dose activity, positive = growth rescue, usual class: activators; actives 0.19% (n = 330,000); AID 485353; calls by dose curve; note: potency is the fitted concentration of half-maximal effect; 0% is about no effect; nearly all actives have a fitted effect of over 55% in size
AmpC inh no detg: inhibitors of E. coli AmpC beta-lactamase without detergent. P00811. AmpC nitrocefin hydrolysis, absorbance 480 nm, 0.0001% Triton. Potency, µM (top dose mostly 57.1 µM), inactives show at the top dose activity change, negative = inhibition, usual class: inhibitors. actives 0.52% (n = 330,000). AID 485341;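 note: potency is the fitted concentration of half-maximal effect; plate controls were no compound for no effect and no enzyme for full effect; nearly all actives have a fitted effect of over 20% in size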
Target sequence (P00811 whole entry, looked up): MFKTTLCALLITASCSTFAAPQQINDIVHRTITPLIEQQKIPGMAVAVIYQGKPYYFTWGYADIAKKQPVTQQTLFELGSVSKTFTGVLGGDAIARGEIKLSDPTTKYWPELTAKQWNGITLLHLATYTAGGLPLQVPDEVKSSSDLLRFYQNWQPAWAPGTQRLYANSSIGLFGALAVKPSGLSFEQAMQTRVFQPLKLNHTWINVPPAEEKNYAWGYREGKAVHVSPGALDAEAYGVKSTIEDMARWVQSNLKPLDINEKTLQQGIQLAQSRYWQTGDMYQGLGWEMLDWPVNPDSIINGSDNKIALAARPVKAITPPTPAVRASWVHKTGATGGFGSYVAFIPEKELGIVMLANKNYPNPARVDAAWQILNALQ
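20 mM phosphate pH 7.0 + 0.01% (detergent screen) or 0.0001% Triton X-100; 5.3 nM AmpC reagent; cpd preinc 15 min RT; nitrocefin (800 uM stock) to start; A480 q20 s × 4 min; Activity was normalised to no-enzyme and no-compound control wells.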
VACV mCherry inh: inhibitors of vaccinia virus infection (mCherry reporter signal); Vaccinia virus mCherry reporter infection, fluorescence; Potency, µM (top dose mostly 36.5 µM), for inactives: at the top dose activity change, negative = inhibition, actives largely listed as inhibitors; actives 0.63% (n = 310,000); calls by dose curve; tested in A549 cells; note: potency is the fitted concentration of half-maximal effect; % is set by controls: 0 for no effect and ±100 for the full control effect; nearly all actives have a fitted effect of over 35% in size
AmpC inh detg: AmpC beta-lactamase inhibition with detergent present; P00811; AmpC hydrolysis of nitrocefin, absorbance 480 nm, 0.01% Triton; Potency, µM (doses to about 114 µM), for the others: at the top dose activity change, negative = inhibition, usual class: inhibitors; actives 0.041% (n = 370,000); AID 485294;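 note: potency is the fitted concentration of half-maximal effect; 0% = no-compound wells and -100% = no-enzyme wells; nearly all actives have a fitted effect of over 25% in size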
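AmpC (5.3 nM in the dispensed reagent) in 20 mM phosphate pH 7.0 with 0.01% (detergent screen) or 0.0001% Triton X-100 was preincubated with compounds for 15 min at room temperature. Nitrocefin was then added from an 800 uM solution, and hydrolysis was followed at 480 nm.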
SARS PLpro yeast-2: Validates SARS-CoV PLpro inhibitor hits in yeast; yeast expressing SARS-CoV PLpro, growth phenotype rescue; calls only; actives 19% (n = 1,000); shares compounds with SARS PLpro yeast-1; call rule not given here
An asterisk follows results filed as active; i = inactive; ? = inconclusive; · = not tested or not shown; + = active, no number; ! = a repeat was not active; [ ] = remark or other dose. Unless noted, calls come from the whole dose curve; as a rule, active = well fitted curve in the direction sought with a large enough effect; inconclusive = small, poorly fitted or top-dose-only effect, or another doubt; inactive = no such curve, though single readings can be large; an effect the other way counts as inactive or inconclusive.

SMILES	Vaccinia Venus	AMA1-RON2 inh	SARS PLpro yeast-1	AmpC inh no detg	VACV mCherry inh	AmpC inh detg	SARS PLpro yeast-2
CCOc1ccc(/C=N/NC(=O)c2[nH]c3ccc(C)cc3c2C)cc1	-13%	-5%	-2%	-30%	-11%	2%	·
CCCN1CCN(c2nnc(-n3cccc3C(=O)Nc3cc(Cl)ccc3C)s2)CC1	-13%	·	·	·	-20%	4%	·
O=C(N/N=C/c1cc([N+](=O)[O-])cc([N+](=O)[O-])c1O)/C(=C\c1cccs1)NC(=O)c1ccccc1	16%	-5%	?	-21%	-4%	?	+
CC(=O)Nc1ccc(S(=O)(=O)Nc2nnc(C)s2)cc1	-5%	-11%	·	·	i	·	·
COc1ccc(Cl)cc1N1C(=O)[C@@H]2C[C@H]1CN2Cc1nc2ccccc2nc1C	10%	·	·	·	-6%	·	·
CN(C)C1CCC(CC2CCc3ccccc32)CC1 (stereo not drawn)	-12%	·	·	·	-15%	·	·
Cc1csc(CNc2ncnc3ccc(-c4cccnc4)cc23)c1	·	·	2%	-17%	·	-4%	·
COC(=O)C(Cc1ccccc1)NC(=O)C(CC(C)C)NC(=O)OC(C)(C)C (stereo not drawn)	-15%	-6%	-4%	2%	-16%	?	·
Cc1ccc(N=C2C(=S)N(c3ccc(C)cc3)C(=N)N2/N=C/c2ccc(Cl)cc2)cc1	·	53%	11µM*	-38%	·	?	+
Cn1c2cc(Br)sc2c2cnn(Cc3ccc(F)cc3F)c(=O)c21	·	·	-8%	-8%	·	?	·
CCc1ccc(Oc2cc(C)nc(N)n2)cc1	·	0%	16µM*	-26%	·	-8%	i
CCOC(=O)c1[nH]c(CSc2nnc(-c3ccc(OC)cc3)o2)c(C(=O)OCC)c1C	6%	-7%	3.2µM*	-11%	3%	-8%	i
Cc1ccc(NC(=O)CSc2nnc(-c3ccc(Br)cc3)o2)c(C)c1	-8%	·	·	·	-11%	8%	·
COc1ccccc1/C=C1\SC(=S)N(CCC(=O)NC2=NCCS2)C1=O	1%	-11%	4µM*	-48%	-3%	-4%	i
O=C(COC(=O)CNC(=O)c1ccccc1)Nc1ccc(S(=O)(=O)N2CCOCC2)cc1	-11%	16%	0%	-4%	-24%	?	·
CCC(O)c1nc2ccccc2n1CCOc1cc(C)cc(C)c1 (stereo not drawn)	-19%	·	·	·	-1%	-2%	·
COc1cccc(-n2c(SCc3cc(=O)oc4cc(O)c(O)cc34)nc3ccccc3c2=O)c1	-19%	33%	14µM*	?	?	-10%	i
Cc1cccc(C)c1NC(=O)NN(C(=O)c1ccccc1)C(C)(C)C	-11%	-12%	2.5µM*	-8%	i	6%	i
CN(CC(=O)Nc1c(Cl)cccc1Cl)C(=O)c1cc(S(=O)(=O)N(C)C)ccc1N1CCCC1	-3%	-10%	?	6%	-16%	-2%	i
CCN(CC)CCCNC(=O)c1nn(-c2ccc(C)cc2)c(=O)c2c1c1ccccc1n2C	3%	·	·	·	13%	-4%	·
CCc1nc2cc(C(=O)N3CCCN(C=O)CC3)cc(NC(=O)c3ccccc3OC)c2n1C	0%	·	·	·	-7%	·	·
COc1ccc(CCNC(=O)CCNC(=O)c2ccc(Br)cc2)cc1OC	0%	6%	?	8%	-15%	1%	i
Cc1ccc2c(CSc3nnc4ccccn34)cc(=O)oc2c1C	-16%	-9%	3.5µM*	-13%	-1%	-11%	i
Cc1ccccc1CN1[C@H]2CCCC[C@@H]2OCCS1(=O)=O	-22%	·	·	·	-1%	·	·
Cc1nc(SCC(=O)NC2CC2)c2c(C)c(C)sc2n1	-17%	-4%	15%	-6%	-12%	4%	·
SMILES	Vaccinia Venus	AMA1-RON2 inh	SARS PLpro yeast-1	AmpC inh no detg	VACV mCherry inh	AmpC inh detg	SARS PLpro yeast-2
COc1cccc(N=CC2=C(O)CC(C)(C)CC2=O)c1	-28%	-4%[11.6 µM]	·	3%	-23%	-11%	i
Cc1ccnc2ccc([N+](=O)[O-])cc12	-6%	·	·	·	-14%	·	·
Cc1cccc(NC(=O)CSc2nnc(Cn3cnc4ccccc43)o2)c1	-11%	-10%	18µM*	-16%	i	1%	i
NC(=S)N/N=C\c1ccccc1OCc1ccccc1	2.5µM*	32%[11.6 µM]	11µM*	-39%	?	-11%	+
CCC1CCC2(CC1)NNC(=S)NN2	-17%	14%	8.9µM*	-13%	-10%	-5%	i
C=CCn1c(SCC(=O)Nc2cc(C)ccc2OC)nnc1-c1ccco1	·	-16%	?	3%	·	?	i
Nc1c(Cl)ncnc1N/N=C/c1ccnc2ccccc12	-7%	56%	-8%	-20%	-17%	-12%	·
CCS(=O)(=O)N1CC(=O)N(c2cccc(C)c2C)C(C)(C(=O)NC2CCCCC2)C1 (stereo not drawn)	3%	·	·	·	-14%	16%	·
CC(=O)Oc1ccc(C(=O)[C@H]2[C@H]3C(=O)N(c4ccc5ccccc5c4)C(=O)[C@H]3[C@@H]3C=CC=NN32)cc1	-3%	-13%	3.2µM*	8%	-14%	-8%	i
Cc1ccc(-c2nnc(NC(=O)CCS(=O)(=O)c3ccc(F)cc3)o2)c(C)c1	-15%	132%	3%	-1%	-21%	-10%	·
COc1cc(C(=O)NC2CCN(Cc3nnnn3Cc3cccs3)CC2)cc(OC)c1OC	·	-14%	4µM*	64%	·	-6%	i
Cc1cccc(-c2ccc3ncnc(NCc4cccnc4)c3c2)c1	·	·	6.3µM*!	-36%	·	-12%	i
CC1CCN(c2c([N+](=O)[O-])nn(-c3ccc4c(c3)OCCO4)[n+]2[O-])CC1	·	-18%	4µM*	0%	·	2%	i
CNC(=S)N/N=C(\C)c1cccc([N+](=O)[O-])c1	-11%	37%	13µM*	-16%	-15%	-14%	i
O=C(c1cccc(Cl)c1)N1CCC(c2nc3c(nnn3Cc3ccc(F)cc3F)c(=O)[nH]2)CC1	-26%	·	·	·	-28%	0%	·
CCOC(=O)C1=C(C)N(C[C@@H]2CC[C@@H](Cc3ccc(-c4ccccc4)cc3)O2)C(=O)NC1c1ccc(C(F)(F)F)cc1 (stereo partly drawn)	-29%	6%	14%	-26%	i	·	·
O=C(N/N=C\c1ccc(Sc2ccccn2)o1)c1cccc(F)c1	·	16%	-7%	-49%	·	-11%	·
COc1ccc(C)cc1NC(=O)Nc1ccc2c(c1)CCC2	·	0%	7%	?	·	-11%	·
